Source: PubChem BioAssay (The Scripps Research Institute Molecular Screening Center)
S1P1 agonist – S1P1 (human) receptor agonism | activation, % at 4.5 µM | hit rate 1.5% among 16,000 | P21453 | S1P1 agonist cell-based reporter assay; in the data active = activation above about 80%
Nox1 inh – blocks human NADPH oxidase 1 activity; HT29 cells, luminol chemiluminescence ROS; inhibition, % at 6.7 µM; hit rate 0.81% among 16,000; AID 1792
Target sequence (Q9Y5S8 whole entry, looked up): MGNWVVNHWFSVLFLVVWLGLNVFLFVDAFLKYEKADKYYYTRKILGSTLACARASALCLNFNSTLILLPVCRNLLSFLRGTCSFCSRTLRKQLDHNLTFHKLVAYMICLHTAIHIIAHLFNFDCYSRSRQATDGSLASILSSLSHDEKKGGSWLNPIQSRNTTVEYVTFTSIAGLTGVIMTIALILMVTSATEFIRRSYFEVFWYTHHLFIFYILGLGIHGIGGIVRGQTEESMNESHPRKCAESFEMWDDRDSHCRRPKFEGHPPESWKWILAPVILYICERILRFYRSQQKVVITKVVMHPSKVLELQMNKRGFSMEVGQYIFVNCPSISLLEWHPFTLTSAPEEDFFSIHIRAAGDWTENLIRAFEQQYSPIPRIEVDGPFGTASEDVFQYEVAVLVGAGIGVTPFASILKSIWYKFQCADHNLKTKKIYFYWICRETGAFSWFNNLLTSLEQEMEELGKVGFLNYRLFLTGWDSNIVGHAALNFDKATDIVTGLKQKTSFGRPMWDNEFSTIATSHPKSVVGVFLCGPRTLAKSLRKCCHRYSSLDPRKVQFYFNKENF
rat GALR2 agon – GALR2 (rat) receptor agonism | O08726 | cell-based GALR2 agonist screen | activation, % at 10 µM | hit rate 0.5% among 16,000 | AID 833; in the data active = activation above about 15%
luminol inh ctr – quenches luminol chemiluminescence in Nox1 counter-screen. HRP/luminol/H2O2 chemiluminescence counterscreen. inhibition, % at 6.7 µM. hit rate 0.4% among 16,000. AID 1823; also: reference of the scale not given here
NOTCH agonist – agonists of NOTCH signaling; NOTCH signaling luciferase reporter cells, luminescence; AID 434982; activation, % at 2.5 µM; hit rate 0.4% among 15,000; in the data active = activation above about 2.2%
PME-1 Maybridge – PME-1 (human) inhibition, Maybridge primary screen | Q9Y570 | recombinant PME-1, FP-Rh probe fluorescence polarization | inhibition, % at 9 µM | hit rate 0.5% among 16,000; in the data active = inhibition above about 30%
Large screens that a line does not name were inactive. Only some compounds are listed: those with a hit (about 4% of all), similar ones and a draw of the others. Rule as the data show it, unless noted: active = inhibition above about 75%; inactive = the rest.

COc1ccc(NC(=S)NNC(=O)CSCc2cccc3ccccc23)cc1	none
N#Cc1c(N)sc2c1CCc1ccccc1-2	Nox1 inh 103
Cc1nc(C(F)(F)F)c(C(=O)O/N=C(\N)c2cccc(C(F)(F)F)c2)s1	S1P1 agonist 99
COc1ccccc1NC(=S)NCCC(=O)O	none
O=[N+]([O-])c1ccc(-c2ccc(/C=N/Nc3ccccc3)o2)cc1	S1P1 agonist 82
O=S(=O)(c1ccc(Cl)s1)N1CCN(C(c2ccccc2)c2ccccc2)CC1	NOTCH agonist 6.4
Cc1cc(C(=O)Nc2ccccc2N2CCOCC2)c(C)o1	none
O=c1c2ccccc2c(Br)cn1Nc1ccc(Br)cc1	none
CC(C)(C)OC(=O)N1CCN(C(=O)c2ccccc2C(=O)O)CC1	none
COc1ccccc1NC(N)=S	NOTCH agonist 4.8
CN(C)Nc1ccc([N+](=O)[O-])c(NN(C)C)c1C#N	S1P1 agonist 81, Nox1 inh 81
COc1cc(NC(=O)c2cc(OC)c(OC)c(OC)c2)c(OC)cc1Cl	none
CCOC(=O)NC(Nc1ccc(F)cc1)(C(=O)OCC)C(F)(F)F (configuration not stated)	none
FC(F)(F)c1cc(-c2nsc(N3CCOCC3)n2)cc(C(F)(F)F)c1	rat GALR2 agon 22
O=[N+]([O-])c1cc(C2SCCS2)ccc1SC1CCCCC1	S1P1 agonist 86
N#Cc1ccc(N2CCS(=NS(=O)(=O)c3ccc(Cl)cc3)CC2)c([N+](=O)[O-])c1	none
Cc1nc(C(F)(F)F)ccc1C(=O)NN	none
CC(=O)/C(C=Nc1cc(C)c(O)c(Cl)c1)=C(\C)O	Nox1 inh 91.9
CCc1nc2c([nH]1)c(=O)n(C)c(=O)n2C	none
Cc1cc(NC(=O)CN2CCOCC2)n(-c2ccccc2)n1	rat GALR2 agon 137.1
COc1cccc2c1c(NC(=O)c1nccnc1C(=O)O)nn2C	none
CSC1=NCC(=O)N1Cc1cccc(Cl)c1	none
COc1ccc(CCN2C(=O)CSC2=Nc2ccc(C(C)C)cc2)cc1OC	S1P1 agonist 108.2
O=C(O)C1CC(=O)N(Cc2cccs2)C1 (configuration not stated)	none
O=C(N/C(=C\c1ccc(-c2ccc([N+](=O)[O-])cc2)o1)c1nc2ccccc2[nH]1)c1ccccc1	none
FC(F)(F)c1cccc(CSc2n[nH]c(=S)s2)c1	luminol inh ctr 99
O=C(OC1CCSC1)c1cc(C(F)(F)F)cc(C(F)(F)F)c1 (configuration not stated)	S1P1 agonist 120 (no result: NOTCH agonist)
Clc1ccc(CSc2nnc(-n3cccc3)s2)cc1	S1P1 agonist 80.3
Cc1nc(CO/N=C(/N)c2ccc(C(F)(F)F)cc2)cs1	none
O=C(Cc1cc(F)cc(F)c1)NNC(=O)c1ccc(Cl)cc1	none (no result: NOTCH agonist)
N#C/C(=C\c1cc(C#Cc2ccccc2)cs1)C(=O)c1ccco1	none
Cc1cccc2c(O)c(N=Nc3ccccc3)c(=O)oc12	none
CCN1CCCC1CNC(=O)NC(=O)c1ccc([N+](=O)[O-])cc1 (configuration not stated)	S1P1 agonist 85
COc1ccc(CCN2CC(C(=O)O)CC2=O)cc1OC (configuration not stated)	none
Cc1ccsc1/C=C/C(=O)O/N=C(\N)c1ccc(C(F)(F)F)cc1	S1P1 agonist 100
Oc1c(Cl)cc(Cl)cc1C1Nc2cc(Cl)c(C(F)(F)F)cc2N1 (configuration not stated)	S1P1 agonist 106.2
CN(C)/C=C/C=c1/c(=O)c2cccc3cccc1c32	S1P1 agonist 102
O=C1NC(=S)S/C1=C/c1ccccc1C(=O)O	none
O=[N+]([O-])c1ccc(SC2=NCCS2)c([N+](=O)[O-])c1	S1P1 agonist 113.3
S=C(NNc1c(Cl)cncc1Cl)Nc1ccc(Cl)cc1Cl	S1P1 agonist 119
N/C(=N\OC(=O)c1cc(-c2ccc(Cl)cc2)oc1C(F)(F)F)c1cccs1	none
Cc1ccc(C)n1-c1ccc(OC(F)(F)F)cc1	none
COc1ccc(NCCC#N)cc1	none
CN(CCc1ccccn1)C(=O)c1nccnc1C(=O)O	S1P1 agonist 94.5
OCCCNNC(=S)Nc1ccc(Cl)cc1Cl	none
Clc1ccc(COc2ccc(-c3noc(C4CC4)n3)cc2)cc1	S1P1 agonist 101
COc1cccc(Cc2n[nH]c(=S)n2Cc2ccco2)c1	luminol inh ctr 99.3
Nc1ccc(Nc2ccc(N)cc2S(=O)(=O)O)cc1	PME-1 Maybridge 44
O=C1CNC(=S)N1Cc1ccccc1Cl	NOTCH agonist 2.5
CCOC(=O)c1cc(C)n(N(C)c2cc(C(F)(F)F)ccn2)c1C	none
Cn1ccc(-c2cccc([N+](=O)[O-])c2)n1	none
Cc1c(NC(=O)C2CCCCC2)cccc1[N+](=O)[O-]	none
Cc1cc(C)c2c(=O)[nH]sc2n1	NOTCH agonist 2.8
O=C1CSc2ccc(C(F)(F)F)cc2N1Cc1c(Cl)cccc1Cl	PME-1 Maybridge 37
COc1cc(OCc2ccccc2)ccc1CN1CCN(c2ccc(C(F)(F)F)cn2)CC1	none
S=C(SCc1ncon1)N1CCOCC1	none
CC(=O)Nc1ccccc1-c1nnc(-c2ccc(C(C)(C)C)cc2)o1	S1P1 agonist 104
FC(F)(F)c1ccc(SCc2ccc(-c3ncns3)cc2)nc1	none
Cc1c(S(=O)(=O)c2ccc(Cl)cc2)csc1C(=O)Nc1ccc(F)cc1F	rat GALR2 agon 22
N#C/C(=C\c1ccc(C#Cc2ccccc2)s1)C(=O)c1ccco1	rat GALR2 agon 15.9
Cc1noc(C)c1C(=O)NNc1cc(Cl)ccc1Cl	none
COC(=O)c1sccc1NC(=O)NC(=O)c1c(Cl)cccc1Cl	none
O=C(Oc1ccc(F)cc1)/C(=C\c1cccs1)c1ccsc1	none
Nc1c(Cl)cc(C(=O)Nc2cc(Cl)c(Cl)cc2Cl)cc1Cl	rat GALR2 agon 17
COc1ccc(/C=C/c2nc3ccccc3s2)cc1OC	S1P1 agonist 85
Cc1ccc(S(=O)(=O)ONCCN)cc1	none
Cc1ccc(S(=O)(=O)NC(=O)Nc2ccc(N(C)C)cc2)cc1	PME-1 Maybridge 41
Cc1ccc(NC(=O)c2c(F)cccc2Cl)cc1NS(C)(=O)=O	none
CCCCCCC#Cc1cncc(C(=O)O)c1	none
S=C(SCc1ncon1)N1CCCC1	S1P1 agonist 83.1
c1ccc2c(c1)Nc1nc3ccccc3nc1O2	none
c1ccc(-c2nc(-c3ccc(-c4ccon4)s3)no2)cc1	S1P1 agonist 87.2
COCCCNC(=S)NNC(=O)CC#N	luminol inh ctr 98
CSC(=N)n1nc(SC)nc1N	NOTCH agonist 2.8
c1ccc2c(c1)NC(c1ccc3c(c1)OCO3)O2 (configuration not stated)	Nox1 inh 80
CC(C)C(=O)NNc1nc2c(c(=O)n(C)c(=O)n2C)n1Cc1ccc(Cl)cc1	Nox1 inh 100
O=[N+]([O-])c1cc(C(F)(F)F)cc([N+](=O)[O-])c1O/N=C1\CSCc2ccccc21	rat GALR2 agon 40.0
O=C(NCc1ccccc1)c1sc2sccc2c1Cl	none
COc1ccc(N=Nc2ccc(OC)c(OC)c2)cc1OC	S1P1 agonist 93
N#Cc1c2ccccc2cn1Cc1cccc(Cl)c1	S1P1 agonist 93
